Marburg entry inh: Marburg virus entry inhibition; Marburg virus pseudotyped entry inhibition, cell reporter; Potency, µM (titrated, usually from 37.8 µM), without a hit: top-dose activity change, negative = inhibition, actives largely listed as inhibitors; hit rate 1.8% among 300,000; AID 540276; calls by dose curve; tested in HEK293 cells; also: potency is read from the fitted curve at half-maximal effect
HCMV antiviral: blocks human cytomegalovirus replication; HFF cells, HCMV-luciferase reporter, 72 h; hits give low values; activity change, negative = inhibition, % at 57.5 µM; hit rate 4.5% among 410,000; in the data active = activity change below about -60%; inconclusive = no clear call, values can overlap the other calls; inactive = above about -39%
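Human foreskin fibroblasts infected with luciferase-reporter HCMV at MOI 1 PFU/cell, compounds at two doses. Luciferase measured 72 h post infection; normalized to buffer-only basal and Salinomycin (10uM) controls.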
Vaccinia mCherry: inhibitors of vaccinia virus infection (mCherry reporter signal); Vaccinia virus mCherry reporter infection, fluorescence; Potency, µM (titrated, usually from 36.5 µM), without a hit: at the top dose activity change, negative = inhibition, hits mostly inhibitors; hit rate 0.63% among 310,000; calls by dose curve; tested in A549 cells; also: potency is read from the fitted curve at half-maximal effect; nearly all actives have a fitted effect of over 35% in size
Lassa entry inh: inhibitors of Lassa virus binding or cell entry | Lassa virus pseudotype entry inhibition, cell reporter | Potency, µM (doses to about 37.9 µM), without a hit: top-dose activity change, negative = inhibition, usual class: inhibitors | hit rate 1.2% among 300,000 | AID 540256; calls by dose curve; tested in HEK293 cells; also: potency is read from the fitted curve at half-maximal effect; nearly all actives have a fitted effect of over 50% in size
FMDV antiviral: blocks foot and mouth disease virus. FMDV antiviral cell-based qHTS. Potency, µM (titrated, usually from 57.9 µM), for the others: top-dose activity change, negative = inhibition, usual class: inhibitors. hit rate 1.2% among 410,000. AID 1159524; calls by dose curve; tested in HEK293T cells; also: read-out not given here; potency is read from the fitted curve at half-maximal effect; nearly all actives have a fitted effect of over 45% in size
Vaccinia Venus: inhibitors of vaccinia virus (Venus reporter); Vaccinia virus Venus reporter expression, fluorescence; AID 720580; hit rate 0.46% among 330,000; Potency, µM (titrated, usually from 36.5 µM), inactives show at the highest dose activity change, negative = inhibition, most hits filed as inhibitors; calls by dose curve; tested in A549 cells; also: potency is read from the fitted curve at half-maximal effect; nearly all actives have a fitted effect of over 30% in size
* = called active by the depositor; i = inactive; u = inconclusive; x = not tested or not shown; ! = a repeat was not active; [ ] = remark or other dose. Compounds with a hit are over-represented: about 6.5% of the library has one in this group of screens. % is scaled to controls: 0 for no effect and ±100 for the full control effect.

SMILES	Marburg entry inh	HCMV antiviral	Vaccinia mCherry	Lassa entry inh	FMDV antiviral	Vaccinia Venus
OCCN1CCN(Cc2ccc3c(c2)CN(Cc2cccc4ncccc24)CCO3)CC1	x	x	-8.1%	x	-15.2%	3.2%
CCCCCCN1CCN(C2CN(Cc3cn(Cc4ccc(C(F)(F)F)cc4)nn3)S(=O)(=O)C2)CC1 (stereo not given)	u	-34.6	x	x	x	x
O=[N+]([O-])c1ccc(N/N=C/c2ccc[nH]2)cc1	u	u	5.01µM*	u	0.0%	u
COCc1c(C(=O)N2CCC(c3ccccc3)CC2)cnn1-c1nccc(-c2cc(C)sc2C)n1	x	x	14.1µM*	x	29.6%	u
COc1ccc(CCNC(=O)C(=O)NCC(c2ccco2)S(=O)(=O)c2cccs2)cc1 (stereo not given)	x	-1.0	-15.9%	u	-5.3%	-4.9%
CC(C)c1ccc(OCC(=O)Nc2c(C(=O)c3ccc(F)cc3)oc3ccccc23)cc1	17.2%[46.1 µM]	-9.0	3.5%	3.9%[46.1 µM]	-10.8%	-4.6%
CCCCCCN1C[C@@H](n2cc(COC(=O)c3ccccc3)nn2)[C@H](O)C[C@@H]1c1ccc(C)cc1	x	-88.5*	u	x	-26.4%	u
COC1=C(CC=C(C)C)C2=C(CCC(=O)O2)CC1	4.5%	x	x	x	x	x
CC#CCN1C(=O)NC(c2ccccc2)C(C#N)=C1C (stereo not given)	23.2%[14.2 µM]	x	x	x	x	x
C=C1NN(Cc2ccccc2)C(=O)N1c1ccc(OC)cc1	x	x	44.3%	x	x	-9.4%
C=CCC1(CC=C)CCCN1C(=O)c1cc(COc2cccc(C(F)(F)F)c2)on1	10µM*	x	-1.3%	u	-24.4%	-14.5%
Cc1ccc(NC(=O)c2cc3c(s2)CCCC3)cc1S(=O)(=O)Nc1ccccc1Cl	u	-81.7*	u	11.2µM*	-17.7%	u
O=C(c1csnn1)N1CCC[C@@]2(CCN(Cc3ccccc3)C2)C1	x	x	x	x	-1.8%	x
COc1ccc2c(c1)CC/C(=C\Nc1ccc3c(c1)OCO3)C2=O	u	-7.8	-24.6%	u	x	-10.0%
CC(C)c1c(C(=O)N/N=C/c2ccc3c(c2)OCO3)nnn1-c1nonc1N	x	u	x	x	-2.5%	x
CCCCCCCCN1C(=O)[C@@H](CC(=O)NCCC(C)C)C[C@@]2(C(=O)OC)C1=C[C@H](C(C)(C)C)O[C@@H]2C	x	1.3	x	x	x	x
O=C(Nc1nc2ccc(Cl)cc2s1)c1ccc(N2CCCCC2)c([N+](=O)[O-])c1	u	-66.7*	i	u	u	-8.2%
O=S(=O)(c1ccc(-c2csc(-c3cccnc3)n2)cc1)N1CCOCC1	u	-63.9*	-4.5%	2.0%	-22.1%	-15.1%
Cc1ccc2[nH]c(=O)c(CN(CCO)Cc3nnnn3Cc3ccco3)cc2c1	x	x	11.5%	x	x	-13.5%
O=C1C=C2C=C[C@H]3C[C@]2(O1)[C@@H]1CCCCN13	u	u	-27.5%	u	-19.0%	u
CCCCN1C=CC(=C2C(=O)c3ccccc3C2=O)C=C1	u	-88.1*	i	u	10µM*	-22.9%
Cc1ccc(Cl)cc1N1CCN(C(=O)Cn2nc(C)n3c(cc4sccc43)c2=O)CC1	4.5%[46.1 µM]	26.8	-15.9%	x	u	-17.7%
Cc1ccc(C(=O)Nc2ccc3ncccc3c2)cc1	u	-63.6*	-11.3%	u	14.1µM*	-16.9%
CCN(CC)C(=O)c1ncn(C)c1C(=O)N(CC)CC	x	-66.4*	-14.4%	x	-9.8%	-8.2%
CCCCCc1c(-c2ccccc2F)ncn1CCc1ccccc1OC	x	u	-7.0%	x	31.6µM*	-2.5%
SMILES	Marburg entry inh	HCMV antiviral	Vaccinia mCherry	Lassa entry inh	FMDV antiviral	Vaccinia Venus
CCN(CC)c1cc(C)c2cc(NC(=O)c3ccc(OC)c(OC)c3)ccc2n1	u	-89.3*	5.5%	u	0.0%	-0.2%
C[C@@H]1Cn2cnc(C(=O)N3CCN(C(=O)OC(C)(C)C)CC3)c2C(=O)N1	x	-9.0	x	x	x	x
COc1ccc2c(c1)c(C)cc[n+]2Cc1ccccc1	x	-85.3*	x	x	u	x
COc1cnc(-c2ccccn2)nc1Sc1ccccc1Cl	-3.1%	-98.4*	x	u	u	x
CCOc1cc(CNC(=O)CSc2n[nH]c(-c3ccccc3)n2)cc(OCC)c1OCC	x	5.9	i	-1.7%[46.1 µM]	-19.4%	-16.4%
CCCCCCCCCCCCC/C=C\[C@@H](O)[C@@H](N)CO	u	x	x	x	-3.8%	x
COc1ccc(Oc2ncc3nc(CCc4ccccc4)c(=O)n(C4CC4)c3n2)cc1	x	x	x	x	9.3%	x
O=C(O)c1ccc(/C=N/Nc2ccc(F)cc2F)cc1	14.1µM*	213.6	-0.4%	2.82µM*	-73.6%	-6.9%
CCOC(=O)c1ccc(NC(=S)NC(=O)c2cncc(Br)c2)cc1	4.8%[46.1 µM]	-71.9*	-13.2%	14.0%	-7.6%	-8.0%
Cc1ccc(OCc2cc(C(=O)N(C)Cc3cnn(C)c3)no2)cc1C	x	36.0	-11.8%	x	40.5%	-11.4%
COc1cc(/C=C2/SC(=S)NC2=O)ccc1OS(=O)(=O)c1ccc(C)cc1	u	x	-15.2%	-16.4%	28.2µM*	-25.1%
O=C(NCc1ccccn1)c1ccccc1OCc1ccccc1Cl	x	-66.2*	-16.3%	x	-4.1%	-8.7%
COc1cccc(/C=N/NC(=O)COc2cccc3cccnc23)c1O	u	-6.0	12.6µM*	u	-8.2%	-25.3%
O=C(O)c1ccc(-n2cc(-c3cc4ccccc4oc3=O)[nH]c2=S)cc1	-2.9%[46.1 µM]	-64.3*	-7.5%	x	14.6%	2.5%
COc1ccc(C(CC(=O)c2ccccc2)S(=O)(=O)c2ccc(C)cc2)cc1 (stereo not given)	0.8%	-105.4*	x	-2.7%	79.2%	x
O=c1[nH]c(O)c(/C=C2/C=CC(c3cc(Cl)ccc3Cl)=N2)c(=O)[nH]1	u	0.0	i	13µM*	u	13.1%
Cc1cnc(-n2ncc(C(=O)NCc3cccnc3)c2C)nc1-c1ccc(F)cc1	x	x	u	x	-25.5%	-29.0%
Cc1ccc2nc(-c3cccc(Cl)c3)c(Nc3ccc4c(c3)OCO4)n2c1	2.3%[46.1 µM]	26.9	-0.2%	16.1%[46.1 µM]	30.8%	2.9%
O=c1nc2n(-c3ccccc3F)c3ccccc3cc-2c(=O)[nH]1	-15.6%[46.1 µM]	6.5	-10.0%	u	0.0%	-1.4%
CCCc1nc2c(C)ccc(C)c2c(N)c1CC	9.2µM*	-2.3	x	-24.4%	-20.6%	x
CC(=O)NC(CC(C)C)C(=O)NC(Cc1ccccc1)C(=O)CCl (stereo not given)	u	-11.2	-6.7%	-12.8%	28.2µM*	-18.3%
CC(=O)CCSc1nnc(-c2cccc(S(=O)(=O)N3CCOCC3)c2)o1	-8.9%	-4.5	-9.4%	-4.5%	-2.7%	-7.8%
Cc1nc(-c2ccc(F)cc2)c(CC(=O)N(C)CC(=O)Nc2ccc(F)cc2)s1	1.9%	0.7	-10.5%	14.8%	12.9%	-5.7%

Assay outcomes as filed in PubChem BioAssay.
